Reference: PubChem BioAssay
Values without a mark were called inactive. A call without a number means that no potency is given here. For part of these data: Potency and affinity values are given separately. Calls of active or inactive are those of the source. Unless noted, how the calls were made is not given here.

Experiments:
[1] = antimalarial activity against Dd2 strain (AID 2302;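 active means growth inhibition above 50% at the single 2 µM test dose, taken to imply half-maximal potency below 2 µM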); conditions: P. falciparum Dd2 in RBCs, LDH growth readout, 72 h; at 2 µM; stronger effect = higher value
[2] = human hepatoma cell viability loss – ATP luminescence, cytotoxicity control for P. falciparum antimalarial project, primary screen (AID 2303;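 active means inhibition above 50%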); conditions: HepG2 viability, 24-48 h, at 10 µM, stronger effect = higher value
[3] = molecular target: L-lactate dehydrogenase (Plasmodium falciparum (isolate CDC / Honduras)) (UniProt Q27743); experiment: PfLDH activity inhibition – cell lysate, 3D7 strain, counter-screen for P. falciparum growth inhibition project (AID 2304); conditions: P. falciparum 3D7 crude extract, LDH APAD/NBT absorbance; at 2 µM; stronger effect = higher value
[4] = inhibition of 3D7 malaria parasite growth – strain 3D7 (AID 2306); conditions: P. falciparum 3D7 erythrocytic growth, LDH absorbance, 72 h; at 2 µM; stronger effect = higher value
[5] = molecular target: Calcium-dependent protein kinase 1 (Plasmodium falciparum (isolate 3D7)) (UniProt P62344); experiment: PfCDPK1 kinase inhibitors, biochemical, TCAMS library (AID 1159585; cut-off not given, nearly all actives have IC50 up to about 0.98 µM;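 further: inhibitors leave more ATP so luminescence rises with inhibition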); conditions: recombinant PfCDPK1, Kinase-Glo ATP depletion luminescence
[6] = molecular target: Plasmodium falciparum protein kinase 6 (PK6, PF3D7_1337100) (UniProt Q8IDW1); experiment: PfPK6 kinase inhibitors, biochemical, TCAMS library (AID 1159586); conditions: recombinant PfPK6, Kinase-Glo ATP depletion luminescence
[7] = molecular target: Protein kinase 7 (PK7), Plasmodium falciparum 3D7 (PF3D7_0213400) (UniProt Q7YTF7); experiment: inhibition of Plasmodium PK7 catalytic activity – biochemical, TCAMS antimalarial set, Kinase-Glo luminescence (AID 1159587); conditions: recombinant PfPK7, Kinase-Glo ATP depletion luminescence
[8] = molecular target: Calcium-dependent protein kinase 4 (Plasmodium falciparum (isolate 3D7)) (UniProt Q8IBS5); experiment: PfCDPK4 kinase inhibitors, biochemical, TCAMS library (AID 1159588; cut-off not given, nearly all actives have IC50 up to about 0.91 µM); conditions: recombinant PfCDPK4, Kinase-Glo ATP depletion luminescence
Sequence of Calcium-dependent protein kinase 4 (Plasmodium falciparum (isolate 3D7)) (Q8IBS5 whole entry, looked up): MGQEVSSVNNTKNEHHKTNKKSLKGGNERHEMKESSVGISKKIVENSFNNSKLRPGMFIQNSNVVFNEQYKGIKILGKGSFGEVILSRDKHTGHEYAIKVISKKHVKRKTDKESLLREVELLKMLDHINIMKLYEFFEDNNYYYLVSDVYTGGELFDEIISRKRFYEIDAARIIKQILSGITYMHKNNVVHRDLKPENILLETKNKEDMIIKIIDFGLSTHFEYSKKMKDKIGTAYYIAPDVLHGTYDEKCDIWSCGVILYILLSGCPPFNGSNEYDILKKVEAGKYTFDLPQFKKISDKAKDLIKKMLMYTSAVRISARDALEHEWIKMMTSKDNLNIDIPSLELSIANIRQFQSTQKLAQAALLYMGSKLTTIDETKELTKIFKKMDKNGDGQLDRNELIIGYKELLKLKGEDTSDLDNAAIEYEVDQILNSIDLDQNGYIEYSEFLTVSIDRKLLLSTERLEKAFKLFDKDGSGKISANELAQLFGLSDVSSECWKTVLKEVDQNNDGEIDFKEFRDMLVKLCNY

Sequence of Calcium-dependent protein kinase 1 (Plasmodium falciparum (isolate 3D7)) (P62344 whole entry, looked up): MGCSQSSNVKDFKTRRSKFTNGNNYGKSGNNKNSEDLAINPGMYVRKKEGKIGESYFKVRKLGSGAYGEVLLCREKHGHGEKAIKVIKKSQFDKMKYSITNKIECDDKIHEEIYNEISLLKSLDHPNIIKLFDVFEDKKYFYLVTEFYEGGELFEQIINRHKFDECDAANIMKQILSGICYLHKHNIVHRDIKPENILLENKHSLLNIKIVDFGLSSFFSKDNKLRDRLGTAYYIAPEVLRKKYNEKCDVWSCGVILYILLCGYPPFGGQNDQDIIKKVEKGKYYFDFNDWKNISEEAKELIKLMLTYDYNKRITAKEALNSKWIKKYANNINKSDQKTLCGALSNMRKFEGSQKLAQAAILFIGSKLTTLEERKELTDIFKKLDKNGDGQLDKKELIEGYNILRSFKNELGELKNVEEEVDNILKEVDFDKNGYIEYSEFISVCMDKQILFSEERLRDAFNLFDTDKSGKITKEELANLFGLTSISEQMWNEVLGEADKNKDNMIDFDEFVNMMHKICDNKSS
Sequence of Protein kinase 7 (PK7), Plasmodium falciparum 3D7 (PF3D7_0213400) (Q7YTF7 1-343): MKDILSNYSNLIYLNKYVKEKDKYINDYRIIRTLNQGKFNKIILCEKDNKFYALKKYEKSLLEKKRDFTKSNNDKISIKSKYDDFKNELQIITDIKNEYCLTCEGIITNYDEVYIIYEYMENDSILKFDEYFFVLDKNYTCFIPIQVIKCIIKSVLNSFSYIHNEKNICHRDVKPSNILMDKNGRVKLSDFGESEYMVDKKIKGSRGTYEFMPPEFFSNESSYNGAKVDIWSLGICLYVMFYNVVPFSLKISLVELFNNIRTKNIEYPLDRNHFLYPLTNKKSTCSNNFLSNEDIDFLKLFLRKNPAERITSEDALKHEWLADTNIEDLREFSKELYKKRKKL
Sequence of Plasmodium falciparum protein kinase 6 (PK6, PF3D7_1337100) (Q8IDW1 1-305): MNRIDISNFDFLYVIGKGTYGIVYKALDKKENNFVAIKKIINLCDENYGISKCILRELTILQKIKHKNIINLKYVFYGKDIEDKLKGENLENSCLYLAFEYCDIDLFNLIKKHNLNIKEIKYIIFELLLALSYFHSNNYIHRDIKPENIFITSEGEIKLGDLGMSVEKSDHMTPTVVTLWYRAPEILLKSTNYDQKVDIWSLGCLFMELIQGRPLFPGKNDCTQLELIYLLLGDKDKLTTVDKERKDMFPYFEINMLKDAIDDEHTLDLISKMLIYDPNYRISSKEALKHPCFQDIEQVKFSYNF
Sequence of L-lactate dehydrogenase (Plasmodium falciparum (isolate CDC / Honduras)) (Q27743 whole entry, looked up): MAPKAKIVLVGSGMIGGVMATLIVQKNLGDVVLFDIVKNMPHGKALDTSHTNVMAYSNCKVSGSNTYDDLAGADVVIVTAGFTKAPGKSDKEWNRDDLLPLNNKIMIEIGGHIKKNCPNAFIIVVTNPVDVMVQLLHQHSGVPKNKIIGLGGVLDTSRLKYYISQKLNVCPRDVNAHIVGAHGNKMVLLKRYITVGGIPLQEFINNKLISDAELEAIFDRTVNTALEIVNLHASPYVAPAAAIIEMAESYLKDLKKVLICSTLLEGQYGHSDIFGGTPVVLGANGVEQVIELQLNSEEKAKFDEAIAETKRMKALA

Compound	growth inhibition [1]	inhibition [2]	inhibition [3] [%]	growth inhibition [4]	outcome [5]	outcome [6]	outcome [7]	outcome [8]
COc1cccc(CN2Cc3ccccc3OC3(CCN(Cc4c[nH]c5cnccc45)CC3)C2)c1	83% (active)	39%	-3	83% (active)	inactive	inactive	inactive	inactive
COC(=O)Cn1c2ccccc2c2c(N)c(C(=O)OC)c(C)nc21	1%	0%	4	93% (active)	inactive	inactive	inactive	inactive
Cc1cc(C)cc(OCC(O)CN(Cc2cc(Cl)cc(Cl)c2)C(=O)Nc2ccc(Cl)cc2)c1 (stereo not drawn)	43%	-9%	-2	97% (active)	inactive	inactive	inactive	inactive
CC[C@H](NC(=O)c1c(N)c(-c2sccc2Cl)nc2ccccc12)c1ccccc1	92% (active)	0%	-4	99% (active)	inactive	inactive	inactive	inactive
Cc1ccc(NC(C)C(=O)Nc2ccccc2)cc1S(=O)(=O)N1CCCCCC1 (stereo not drawn)	97% (active)	12%	-4	99% (active)	inactive	inactive	inactive	inactive
Cc1cccc2[nH]c(-c3cccc(-c4ccc(CNCc5ccccc5)cc4)c3)nc12	100% (active)	33%	-3	99% (active)	inactive	inactive	inactive	inactive
Cc1cc(C)c2cc(CNCCCNc3nc4ccccc4[nH]3)[nH]c2c1	-2%	32%	3	102% (active)	inactive	inactive	inactive	inactive
FC(F)(F)c1ccc2nccc(NN=Cc3cccnc3)c2c1	40%	-9%	-8	101% (active)	inactive	inactive	inactive	inactive
COc1ccc(-c2ccc(NC(=O)c3cccc(C#N)c3)cc2)cc1CN1CCCN(C)CC1	70% (active)	26%	6	102% (active)	inactive	inactive	inactive	inactive
CCOc1ccc(OCC(=O)Nc2nc(-c3ccc(OC)cc3)c(C)s2)cc1	98% (active)	-7%	-8	99% (active)	inactive	inactive	inactive	inactive
N#Cc1ccc(CN2CCC(Oc3ccc(NC(=O)c4ccco4)cc3Cl)CC2)cc1	96% (active)	7%	6	95% (active)	inactive	inactive	inactive	inactive
O=C(CC1SC(N2N=C(c3cccs3)CC2c2ccccc2)=NC1=O)Nc1ccccc1F (stereo not drawn)	76% (active)	9%	-2	87% (active)	inactive	inactive	inactive	inactive
O=S(=O)(Nc1cc2c(cc1OCc1ccccc1)CCN(C1CCC1)CC2)c1ccc(-c2ccc(Cl)cc2)cc1	12%	18%	0	92% (active)	inactive	inactive	inactive	inactive
O=C(Nc1ccc2c(c1)CCC2)N[C@H]1CCN(CCCCCNC(=O)[C@@H]2C[C@H]2c2ccc(Cl)c(Cl)c2)C1	-3%	37%	2	86% (active)	inactive	inactive	inactive	inactive
c1ccc(-c2ccc(CNCc3ccc(-c4cccc(-c5nc6ccccc6[nH]5)c4)cc3)s2)nc1	80% (active)	48%	-1	98% (active)	inactive	inactive	inactive	inactive
O=C(Nc1cccc(Cl)c1)N[C@H]1CCN(Cc2ccc(OCCCN3CCCCC3)cc2)C1	-3%	15%	1	99% (active)	inactive	inactive	inactive	inactive
CN1CCN(c2cc3c(cc2Cl)CCN3C(=O)Nc2ccc(NC(=O)c3ccc(C(F)(F)F)cc3)cc2)CC1	99% (active)	98% (active)	-4	100% (active)	inactive	inactive	inactive	inactive
c1ccc(-c2cc(NCCCCCCCCNc3cc(-c4ccccc4)nc4ccccc34)c3ccccc3n2)cc1	72% (active)	36%	1	101% (active)	inactive	inactive	inactive	inactive

Compound	growth inhibition [1]	inhibition [2]	inhibition [3] [%]	growth inhibition [4]	outcome [5]	outcome [6]	outcome [7]	outcome [8]
COc1ccc2cc(C(C)NC3CCN(c4cccc(NC(=O)c5ccncc5)c4)CC3)ccc2c1 (stereo not drawn)	6%	13%	-1	91% (active)	inactive	inactive	inactive	inactive
O=C(/C=C/c1cc(C(F)(F)F)ccc1F)NCCCCCN1CCC(c2c[nH]c3ccccc23)CC1	4%	39%	-1	88% (active)	inactive	inactive	inactive	inactive
O=C(Nc1ccc(-c2csc3nccn23)cc1)c1ccc(Cl)cc1	50% (active)	54% (active)	-5	100% (active)	inactive	inactive	inactive	inactive
Cc1ccc(NC(=O)NC2CCN(CCCCCNC(=O)/C=C/c3ccc(Cl)c(Cl)c3)CC2)cc1C	25%	36%	-3	101% (active)	inactive	inactive	inactive	inactive
Cc1cc(N2Cc3ccccc3C2)nc(Nc2cccc(C#N)c2)n1	97% (active)	6%	-2	100% (active)	inactive	inactive	inactive	inactive
CNC(=O)c1cc(Nc2nnc(-c3ccc(C)c(S(=O)(=O)NC4CCCCC4)c3)c3ccccc23)ccc1OC	61% (active)	-10%	5	87% (active)	inactive	inactive	inactive	inactive
c1ccc(CCNc2ccnc(Nc3ccc4n[nH]nc4c3)n2)cc1	95% (active)	33%	-4	101% (active)	inactive	inactive	inactive	inactive
CC(=O)Oc1c(C2CCN(CCCCNC(=O)c3ccc(NC(=O)c4ccc(Cl)cc4)cc3)CC2)ccc2c1CCCC2	80% (active)	21%	2	100% (active)	inactive	inactive	inactive	inactive
Oc1ccc(CCNc2nc(NCCCOc3cccc(-c4ccccc4)c3)nc(N3CCNCC3)n2)cc1	14%	40%	-2	89% (active)	inactive	inactive	inactive	inactive
COc1ccc2ccccc2c1CCCCN1CCN(CC(c2ccc(F)cc2)N2CCN(C3CCCC3)CC2)CC1 (stereo not drawn)	51% (active)	88% (active)	6	88% (active)	inactive	inactive	inactive	inactive
Cc1cc(NN=Cc2ccc(Cl)cc2)c2cc(C(F)(F)F)ccc2n1	32%	0%	-5	91% (active)	inactive	inactive	inactive	inactive
COc1ccc2nc(C)cc(NN=Cc3cc(OC)c(OC)cc3OC)c2c1	56% (active)	1%	5	100% (active)	inactive	inactive	inactive	inactive
CN1CCC[C@H]1COc1ccc(CN2CC[C@H](NC(=O)c3ccc(Cl)c(Cl)c3)C2)c2ccccc12	98% (active)	47%	-3	101% (active)	inactive	inactive	inactive	inactive
CCN(CC)CCN(Cc1ccc(-c2ccc(C(F)(F)F)cc2)cc1)C(=O)Cn1cc(Cc2cnn(C)c2)c(=O)nc1/C=C/c1ccc(F)cc1	91% (active)	6%	3	96% (active)	inactive	inactive	inactive	inactive
O=C(/C=C/c1ccc(Cl)c(Cl)c1)NCCCCCN1CCC(NC(=O)Nc2ccc(F)c(F)c2)CC1	4%	24%	2	99% (active)	inactive	inactive	inactive	inactive
O=C(Nc1ccc(Br)cc1)c1cc(Br)ccc1NS(=O)(=O)c1ccc(C(F)(F)F)cc1	56% (active)	53% (active)	2	100% (active)	inactive	inactive	inactive	inactive
CCCCOc1cc(CNCCCCCCNCc2cc(OCCCC)cc3ccccc23)c2ccccc2c1	92% (active)	99% (active)	-5	101% (active)	inactive	inactive	inactive	inactive
OC1CCCN(Cc2ccc(-c3ccc(-c4nc5ccc(F)cc5[nH]4)cc3)cc2)C1 (stereo not drawn)	79% (active)	55% (active)	2	100% (active)	inactive	inactive	inactive	inactive
